{"source": "PubChem BioAssay (NCATS)", "note": "Records with an inconclusive call do not appear. A number with no mark means an inactive call. Active and inactive are the calls of the source. The call rests on the fitted dose curve; in most records, active means well fitted curve in the direction sought with a large enough effect; inconclusive means small, poorly fitted or top-dose-only effect, or another doubt; inactive means no such curve, though single readings can be large; an effect the other way counts as inactive or inconclusive. Potency means the concentration at half of the fitted maximal effect.", "data": [{"test": "qHTS of pediatric cancer cell lines to identify multiple opportunities for drug repurposing: Primary screen for U-2 OS cells (AID 1347096); further: nearly all actives have a fitted effect of over 50% in size;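 on activity change, negative = cytotoxic: plate controls were DMSO wells for no effect and bortezomib positive control wells for full effect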", "conditions": "U-2 OS viability, CellTiter-Glo luminescence, 48 h; series mostly up to 46 µM; activity change, negative = cytotoxic: at the top concentration", "in_short": "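Cells (500-1,000/well) in growth media were settled 5 h at 37 degrees C, then given compounds for 48 h. Viability was read as CellTiter-Glo luminescence. Primary runs used MIPE at 11 points (0.78 nM-46 µM) and NPC at 8 points (0.59 nM-46 µM); follow-ups used 11 points.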", "values": [{"smiles": "CN1CCC(N(Cc2ccccc2)c2ccccc2)CC1", "activity change, negative = cytotoxic": "-3.63%"}, {"smiles": "C[N+]1(C)[C@@H]2CC[C@H]1CC(OC(=O)C(CO)c1ccccc1)C2", "note": "(some centres undefined)", "activity change, negative = cytotoxic": "4.34%"}, {"smiles": "COCC(=O)N(c1c(C)cccc1C)C(C)C(=O)OC", "note": "(centres undefined)", "activity change, negative = cytotoxic": "9.25%"}, {"smiles": "CCc1cc(OC)c(C[C@H](C)N)cc1OC", "activity change, negative = cytotoxic": "-17.9% [at 92.7 µM]"}, {"smiles": "Cc1c(Cl)c(=O)oc2cc(OP(=O)(OCCCl)OCCCl)ccc12", "activity change, negative = cytotoxic": "6.18%"}, {"smiles": "CCOC(=O)NC(O)C(Cl)(Cl)Cl", "note": "(centres undefined)", "activity change, negative = cytotoxic": "8.05%"}, {"smiles": "CN1C(=O)CN=C(c2ccccc2)c2cc(Cl)ccc21", "activity change, negative = cytotoxic": "-15.2%"}, {"smiles": "CCCN(CCC)CCc1c[nH]c2ccccc12", "activity change, negative = cytotoxic": "-13.1% [at 92.7 µM]"}, {"smiles": "CC(C)[N+](C)(CCC(C(N)=O)(c1ccccc1)c1ccccc1)C(C)C", "activity change, negative = cytotoxic": "10.4%"}, {"smiles": "CCCCCCCCC(=O)NCc1ccc(O)c(OC)c1", "activity change, negative = cytotoxic": "17%"}, {"smiles": "CNC(=O)NC(O)C(Cl)(Cl)Cl", "note": "(centres undefined)", "activity change, negative = cytotoxic": "4.73%"}, {"smiles": "CCOC(=O)C1(c2ccccc2)CCN(CCc2ccc(N)cc2)CC1", "activity change, negative = cytotoxic": "5.25%"}, {"smiles": "c1ccc2nc(N3CCNCC3)ccc2c1", "activity change, negative = cytotoxic": "-5.29%"}, {"smiles": "CC1N=C(N)OC1c1ccccc1", "note": "(centres undefined)", "activity change, negative = cytotoxic": "-10.8% [at 92.7 µM]"}, {"smiles": "O=C(CBr)Nc1ccc(Cl)cc1C(=O)c1ccccc1F", "activity change, negative = cytotoxic": "9.86%"}, {"smiles": "ClCCCN1CCN(c2cccc(Cl)c2)CC1", "activity change, negative = cytotoxic": "5.65%"}, {"smiles": "C=CCOC(Cn1ccnc1)c1ccc(Cl)cc1Cl", "note": "(centres undefined)", "activity change, negative = cytotoxic": "-14.8%"}, {"smiles": "COc1ccc2[nH]cc(CCN(C(C)C)C(C)C)c2c1", "activity change, negative = cytotoxic": "2.32% [at 92.7 µM]"}, {"smiles": "CC(Cc1ccccc1)NCCCCl", "note": "(centres undefined)", "activity change, negative = cytotoxic": "7.22%"}, {"smiles": "O=C1CN2CCOC2(c2ccccc2Cl)c2cc(Cl)ccc2N1", "note": "(centres undefined)", "activity change, negative = cytotoxic": "4.46%"}, {"smiles": "C[N+]1(CCC(C(N)=O)(c2ccccc2)c2ccccc2)CCCCC1", "activity change, negative = cytotoxic": "8.45%"}, {"smiles": "CCC(=O)C(CCN(C)C)(c1ccccc1)c1ccccc1", "activity change, negative = cytotoxic": "3.44%"}, {"smiles": "CN1C(=O)[C@@H](NC(=O)c2cc3ccccc3[nH]2)N=C(c2ccccc2)c2ccccc21", "activity change, negative = cytotoxic": "-17.2%"}, {"smiles": "CC[C@H]1C[C@H]2[C@@H]3CCC4=CC(=O)CC[C@@H]4[C@H]3CC[C@]2(C)[C@H]1O", "activity change, negative = cytotoxic": "-17.8%"}, {"smiles": "CCOC(C(=O)OCCN(C)C)(c1ccccc1)c1ccccc1", "activity change, negative = cytotoxic": "5.9%"}, {"smiles": "CC(C(O)c1ccccc1)N(C)C/C=C/c1ccccc1", "note": "(centres undefined)", "activity change, negative = cytotoxic": "-9.2%"}, {"smiles": "C[C@]12CC[C@H](O)CC1=CC[C@@H]1[C@@H]2CC[C@]2(C)C(=O)CC[C@@H]12", "activity change, negative = cytotoxic": "7.69%"}, {"smiles": "COc1cc(C[C@@H](C)N)c(OC)cc1Br", "activity change, negative = cytotoxic": "-10.8% [at 92.7 µM]"}, {"smiles": "CCC1(CC)C(=O)NC(=O)NC1=O", "activity change, negative = cytotoxic": "7.33%"}, {"smiles": "CC[C@H](O)C(C[C@H](C)N(C)C)(c1ccccc1)c1ccccc1", "activity change, negative = cytotoxic": "-12.1% [at 92.7 µM]"}, {"smiles": "CN(C)C(=S)SSC(=S)N(C)C", "Potency": "0.266 µM (active)"}, {"smiles": "CCC(=O)OC1(c2ccccc2)CCN(C)CC1", "activity change, negative = cytotoxic": "-2.38% [at 92.7 µM]"}, {"smiles": "C[C@H]1C(=O)O[C@@H]2CCN3CC=C(COC(=O)[C@](C)(O)[C@]1(C)O)[C@H]23", "activity change, negative = cytotoxic": "-4.44%"}, {"smiles": "COP(=O)(OC)OC=C(Cl)Cl", "activity change, negative = cytotoxic": "13.2%"}, {"smiles": "COc1cc(N)c(Cl)cc1C(=O)NC1CN2CCC1CC2", "note": "(centres undefined)", "activity change, negative = cytotoxic": "3.95%"}, {"smiles": "CCN(Cc1ccc(Cl)nc1)/C(=C/[N+](=O)[O-])NC", "activity change, negative = cytotoxic": "5.34%"}, {"smiles": "CCN(CC)CCOC(=O)C(C)(c1ccccc1)c1ccccc1", "activity change, negative = cytotoxic": "-7.98%"}, {"smiles": "Cc1cccc(Cc2cnc[nH]2)c1C", "activity change, negative = cytotoxic": "-8.71%"}, {"smiles": "Oc1c(Br)cc(Br)cc1Br", "activity change, negative = cytotoxic": "13.4%"}, {"smiles": "CN1C[C@@H](NS(=O)(=O)N(C)C)C[C@@H]2c3cccc4c3c(cn4C)C[C@H]21", "activity change, negative = cytotoxic": "-0.305%"}]}, {"test": "qHTS of pediatric cancer cell lines to identify multiple opportunities for drug repurposing: Primary screen for Saos-2 cells (AID 1347097); further: nearly all actives have a fitted effect of over 40% in size; on activity change, negative = cytotoxic: on the % scale 0 is the no-effect control and ±100 the full control effect", "conditions": "Saos-2 viability, CellTiter-Glo ATP luminescence, 48 h; series mostly up to 46 µM; activity change, negative = cytotoxic: at the top concentration", "in_short": "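Luminescence from CellTiter-Glo served as readout of metabolically active cells after 48 h compound exposure. Titrations: MIPE 11-point, from 0.78 nM; NPC 8-point, from 0.59 nM (final). Concentration-response curves came straight from the primary screen.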", "values": [{"smiles": "CN1CCC(N(Cc2ccccc2)c2ccccc2)CC1", "activity change, negative = cytotoxic": "-21.3%"}, {"smiles": "C[N+]1(C)[C@@H]2CC[C@H]1CC(OC(=O)C(CO)c1ccccc1)C2", "note": "(some centres undefined)", "activity change, negative = cytotoxic": "-29%"}, {"smiles": "COCC(=O)N(c1c(C)cccc1C)C(C)C(=O)OC", "note": "(centres undefined)", "activity change, negative = cytotoxic": "7.41%"}, {"smiles": "CCc1cc(OC)c(C[C@H](C)N)cc1OC", "activity change, negative = cytotoxic": "-36.8% [at 92.7 µM]"}, {"smiles": "Cc1c(Cl)c(=O)oc2cc(OP(=O)(OCCCl)OCCCl)ccc12", "activity change, negative = cytotoxic": "-0.966%"}, {"smiles": "CN1C(=O)CN=C(c2ccccc2)c2cc(Cl)ccc21", "activity change, negative = cytotoxic": "-39.4%"}, {"smiles": "CC(C)[N+](C)(CCC(C(N)=O)(c1ccccc1)c1ccccc1)C(C)C", "activity change, negative = cytotoxic": "17.7%"}, {"smiles": "CNC(=O)NC(O)C(Cl)(Cl)Cl", "note": "(centres undefined)", "activity change, negative = cytotoxic": "-28.9%"}, {"smiles": "c1ccc2nc(N3CCNCC3)ccc2c1", "activity change, negative = cytotoxic": "-19%"}, {"smiles": "CC1N=C(N)OC1c1ccccc1", "note": "(centres undefined)", "activity change, negative = cytotoxic": "-18.4% [at 92.7 µM]"}, {"smiles": "O=C(CBr)Nc1ccc(Cl)cc1C(=O)c1ccccc1F", "activity change, negative = cytotoxic": "-18.3%"}, {"smiles": "ClCCCN1CCN(c2cccc(Cl)c2)CC1", "activity change, negative = cytotoxic": "1.87%"}, {"smiles": "C=CCOC(Cn1ccnc1)c1ccc(Cl)cc1Cl", "note": "(centres undefined)", "activity change, negative = cytotoxic": "-9.27%"}, {"smiles": "CC(Cc1ccccc1)NCCCCl", "note": "(centres undefined)", "activity change, negative = cytotoxic": "1.11%"}, {"smiles": "O=C1CN2CCOC2(c2ccccc2Cl)c2cc(Cl)ccc2N1", "note": "(centres undefined)", "activity change, negative = cytotoxic": "-8.63%"}, {"smiles": "C[N+]1(CCC(C(N)=O)(c2ccccc2)c2ccccc2)CCCCC1", "activity change, negative = cytotoxic": "4.77%"}, {"smiles": "CCC(=O)C(CCN(C)C)(c1ccccc1)c1ccccc1", "activity change, negative = cytotoxic": "-13.7%"}, {"smiles": "CN1C(=O)[C@@H](NC(=O)c2cc3ccccc3[nH]2)N=C(c2ccccc2)c2ccccc21", "Potency": "10.6 µM (active)"}, {"smiles": "CC[C@H]1C[C@H]2[C@@H]3CCC4=CC(=O)CC[C@@H]4[C@H]3CC[C@]2(C)[C@H]1O", "activity change, negative = cytotoxic": "-21%"}, {"smiles": "CC(C(O)c1ccccc1)N(C)C/C=C/c1ccccc1", "note": "(centres undefined)", "activity change, negative = cytotoxic": "-20%"}, {"smiles": "CC[C@H](O)C(C[C@H](C)N(C)C)(c1ccccc1)c1ccccc1", "activity change, negative = cytotoxic": "-27.9% [at 92.7 µM]"}, {"smiles": "CN(C)C(=S)SSC(=S)N(C)C", "Potency": "0.133 µM (active)"}, {"smiles": "CCC(=O)OC1(c2ccccc2)CCN(C)CC1", "activity change, negative = cytotoxic": "-18.2% [at 92.7 µM]"}, {"smiles": "C[C@H]1C(=O)O[C@@H]2CCN3CC=C(COC(=O)[C@](C)(O)[C@]1(C)O)[C@H]23", "activity change, negative = cytotoxic": "-25.1%"}, {"smiles": "COc1cc(N)c(Cl)cc1C(=O)NC1CN2CCC1CC2", "note": "(centres undefined)", "activity change, negative = cytotoxic": "-11.5%"}, {"smiles": "CCN(Cc1ccc(Cl)nc1)/C(=C/[N+](=O)[O-])NC", "activity change, negative = cytotoxic": "18.7%"}, {"smiles": "CCN(CC)CCOC(=O)C(C)(c1ccccc1)c1ccccc1", "activity change, negative = cytotoxic": "-11.6%"}, {"smiles": "Cc1cccc(Cc2cnc[nH]2)c1C", "Potency": "29.9 µM (active)"}, {"smiles": "Oc1c(Br)cc(Br)cc1Br", "activity change, negative = cytotoxic": "19.1%"}]}]}
